# PubChem BioAssay (EPA / NIEHS)
# Records with an inconclusive call do not appear. A structure can be active in one record and inactive in another. Active and inactive are the calls of the source. How the source made its calls, unless noted: active means hit-call score of the fitted dose curve at least 0.9, where 1 is the maximum; inconclusive means response in the unintended direction; inactive means score below 0.9.
# Legend:
# [1] = read-out: Thyroid Hormone Responsive (THRSP), THRSP (gene 7069); assay: LTEA_HepaRG_THRSP: Life Technologies and Expression Analysis (LTEA) Assay for Thyroid Hormone Responsive (THRSP) using HepaRG (AID 2283536; active means hit-call score of the fitted dose curve at least 0.9, where 1 is the maximum; inactive means score below 0.9); conditions: mRNA level, 48 h; actives raise or lower the signal
# Summary of the method: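 Differentiated human HepaRG cells were exposed in duplicate for 48 h in serum-free induction medium to eight concentrations (top 100 uM, half-log steps, 0.5% DMSO). Expression was quantified by TaqMan qRT-PCR, normalized to ACTB, GAPDH and POLR2A, with bidirectional fitting against DMSO.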
# [2] = read-out: Cellular tumor antigen p53 (Homo sapiens) (UniProt P04637); assay: LTEA_HepaRG_TP53: Life Technologies and Expression Analysis (LTEA) Assay for Tumor Protein P53 (TP53) using HepaRG (AID 2283537; active means hit-call score of the fitted dose curve at least 0.9, where 1 is the maximum; inactive means score below 0.9); conditions: mRNA level, 48 h; actives raise or lower the signal
# Summary of the method: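 Differentiated HepaRG cells in serum-free induction medium exposed 48 h in duplicate to 8 half-log concentrations, top 100 uM, 0.5% DMSO. TP53 mRNA by TaqMan qRT-PCR (Fluidigm), normalized to ACTB, GAPDH, POLR2A; fitted bidirectionally versus DMSO.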
# [3] = read-out: UDP glucuronosyltransferase (UGT1A1), UGT1A1 (gene 54658); assay: LTEA_HepaRG_UGT1A1: Life Technologies and Expression Analysis (LTEA) Assay for UDP glucuronosyltransferase (UGT1A1) using HepaRG (AID 2283538; active means hit-call score of the fitted dose curve at least 0.9, where 1 is the maximum; inactive means score below 0.9); conditions: mRNA level, 48 h; actives raise or lower the signal
# Summary of the method: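 Human liver HepaRG cultures receive test chemical for 48 h, up to 100 uM in 0.5% DMSO, with phenobarbital induction controls. UGT1A1 mRNA is measured by qRT-PCR and normalized to ACTB, GAPDH and POLR2A.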
# [4] = read-out: UDP glucuronosyltransferase (UGT1A6), UGT1A6 (gene 54578); assay: LTEA_HepaRG_UGT1A6: Life Technologies and Expression Analysis (LTEA) Assay for UDP glucuronosyltransferase (UGT1A6) using HepaRG (AID 2283539; active means hit-call score of the fitted dose curve at least 0.9, where 1 is the maximum; inactive means score below 0.9); conditions: mRNA level, 48 h; actives raise or lower the signal
# Summary of the method: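 Expression was quantified by TaqMan qRT-PCR on Fluidigm arrays with ACTB/GAPDH/POLR2A normalization and bidirectional fitting against 0.5% DMSO. HepaRG cells (~100,000/well) were treated in duplicate for 48 h at eight half-log concentrations up to 100 uM in serum-free induction medium.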
# [5] = read-out: X-box binding protein 1 (XBP1), XBP1 (gene 7494); assay: LTEA_HepaRG_XBP1: Life Technologies and Expression Analysis (LTEA) Assay for X-box binding protein 1 (XBP1) using HepaRG (AID 2283540; active means hit-call score of the fitted dose curve at least 0.9, where 1 is the maximum; inactive means score below 0.9); conditions: mRNA level, 48 h; actives raise or lower the signal
# Summary of the method: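 XBP1 transcript by qRT-PCR (housekeeping-normalized: ACTB, GAPDH, POLR2A) after 48 h chemical treatment of HepaRG cells, 8-point half-log series topping at 100 uM, vehicle 0.5% DMSO. Gain and loss of signal fitted relative to DMSO.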
# [6] = LTEA_HepaRG_LDH_cytotoxicity: Cytotoxicity Assessment in the Life Technologies and Expression Analysis (LTEA) Assay (AID 2283563)
# Summary of the method: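 LDH release into culture medium read after 48 h chemical treatment of HepaRG cells. Duplicate wells, eight-point half-log series topping at 100 uM, 0.5% DMSO vehicle and baseline.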
# [7] = TOX21_p53_BLA_p2_viability: Viability Assessment in the Tox21 HCT-116 p53 Agonism Beta-lactamase Assay, Phase 2 (AID 2283591);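 further: compound exposure lasted 16 h at 37 °C; actives lower the ATP signal meaning cytotoxicity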
# Summary of the method: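 HCT-116 p53-bla cells (4000/well) rested 5 h at 37C, then received compounds in DMSO (217-fold dilution) for 16 h at 37C, 5% CO2. After the CCF4 read, CellTiter-Glo was added; ATP luminescence was read after 30 min at room temperature.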
# [8] = target: Cellular tumor antigen p53 (Homo sapiens) (UniProt P04637); assay: TOX21_p53_BLA_p2_ratio: Tox21 HCT-116 p53 Agonism Beta-lactamase Assay, Ratio, Phase 2 (AID 2283592)
# Summary of the method: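 Gain-of-signal p53 agonism was scored from the beta-lactamase FRET ratio (460/530 nm, 405 nm excitation) in HCT116 cells treated 16 h at 37C, 5% CO2, with DMSO serving as negative control and baseline.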
# [9] = target: Cellular tumor antigen p53 (Homo sapiens) (UniProt P04637); assay: TOX21_p53_BLA_p3_ratio: Tox21 HCT-116 p53 Agonism Beta-lactamase Assay, Ratio, Phase 3 (AID 2283596)
# Summary of the method: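 HCT116 p53-bla cells (4000/well) given compound in DMSO (217-fold dilution) after 5 h, incubated 16 h at 37C. CCF4-AM substrate 2 h at room temperature; 460/530 nm emission ratio, gain fitted against DMSO.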
# [10] = TOX21_p53_BLA_p4_viability: Viability Assessment in the Tox21 HCT-116 p53 Agonism Beta-lactamase Assay, Phase 4 (AID 2283597);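 further: hits lower the luminescence signal meaning cytotoxicity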
# Summary of the method: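 Following a 16 h exposure at 37C, the treated HCT116 wells were first read for the FRET ratio. They were then lysed with CellTiter-Glo, and ATP luminescence was recorded after 30 min at room temperature.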
# [11] = target: Cellular tumor antigen p53 (Homo sapiens) (UniProt P04637); assay: TOX21_p53_BLA_p5_ratio: Tox21 HCT-116 p53 Agonism Beta-lactamase Assay, Ratio, Phase 5 (AID 2283599)
# Summary of the method: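 HCT-116 cells carrying a p53-inducible beta-lactamase reporter were seeded at 4000 cells/well and dosed after 5 h with compound in DMSO (217-fold dilution). After 16 h at 37C, CCF4-AM substrate was added for 2 h, and the 460/530 nm emission ratio was scored as gain-of-signal versus DMSO.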
# [12] = TOX21_p53_BLA_p5_viability: Viability Assessment in the Tox21 HCT-116 p53 Agonism Beta-lactamase Assay, Phase 5 (AID 2283600)
# Summary of the method: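 After the 460/530 nm beta-lactamase measurement, the wells received an ATP-detection luciferase reagent; signal was read 30 min later at RT. Compound treatment lasted 16 h on cells pre-incubated 5 h post-seeding.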
# [13] = Tanguay_ZF_120hpf_MORT_legacy: (Legacy) Oregon State University Tanguay Lab 120 Hour Post-fertilization zebrafish Assay for Mortality (AID 2283633);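 on AC50: fitted as increase in binary mortality versus DMSO negative control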
# Summary of the method: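 Static waterborne exposure from 6 to 120 hpf at 28C of single dechorionated wild-type (5D) embryos per well, 0.64% DMSO final. Death recorded present/absent by brightfield at 24 and 120 hpf.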
# [14] = Tanguay_ZF_120hpf_YSE_legacy: (Legacy) Oregon State University Tanguay Lab 120 Hour Post-fertilization zebrafish Assay for Yolk Sac Edema (AID 2283634);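 on AC50: actives raise the incidence of yolk sac edema above the DMSO baseline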
# Summary of the method: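 Presence or absence of yolk sac edema was recorded at 120 hpf in surviving larvae. These were wild-type Tropical 5D embryos, chorion removed at 4 hpf, held in static exposure at 28C from 6 hpf with 0.64% DMSO vehicle.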
# [15] = Tanguay_ZF_120hpf_AXIS_legacy: (Legacy) Oregon State University Tanguay Lab 120 Hour Post-fertilization zebrafish Assay for Body Axis Malformation (AID 2283635);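 on AC50: potency for an increased fraction of larvae scored with body axis malformation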
# Summary of the method: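 Binary scoring of axis defects at 120 hpf under brightfield, fitted positive versus DMSO. Tropical 5D embryos, chorion removed by pronase at 4 hpf, were singly exposed in sealed, dark plates at 28C from 6 hpf; DMSO 0.64% final.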
# [16] = Tanguay_ZF_120hpf_EYE_legacy: (Legacy) Oregon State University Tanguay Lab 120 Hour Post-fertilization zebrafish Assay for Eye Malformation (AID 2283636);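 further: binary presence or absence of eye malformation scored by brightfield in 120 hpf larvae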
# Summary of the method: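 Dechorionated wild-type Tropical 5D zebrafish embryos were exposed statically from 6 hpf, one per well, to 120 hpf at 28C in sealed, foil-covered plates with 0.64% DMSO. Eye malformation was scored present/absent by brightfield microscopy against DMSO controls.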
# [17] = Tanguay_ZF_120hpf_SNOU_legacy: (Legacy) Oregon State University Tanguay Lab 120 Hour Post-fertilization zebrafish Assay for Snout Malformation (AID 2283637)
# Summary of the method: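 Tropical 5D wild-type zebrafish embryos, dechorionated with pronase at 4 hpf, were exposed singly from 6 hpf to 120 hpf statically at 28C in 0.64% DMSO. Snout malformation was scored present/absent by brightfield microscopy, fitted against DMSO.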
# [18] = TOX21_p53_BLA_p3_viability: Viability Assessment in the Tox21 HCT-116 p53 Agonism Beta-lactamase Assay, Phase 3 (AID 2283593);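 further: cells exposed to compound for 16 h before reading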
# Summary of the method: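 HCT-116 cells (4000/well) rested 5 h at 37C, then got DMSO compounds by pin tool (217-fold dilution) for 16 h at 37C, 5% CO2. After the bla read, CellTiter-Glo was added and luminescence read at 30 min, room temperature.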
# [19] = target: Cellular tumor antigen p53 (Homo sapiens) (UniProt P04637); assay: TOX21_p53_BLA_p4_ratio: Tox21 HCT-116 p53 Agonism Beta-lactamase Assay, Ratio, Phase 4 (AID 2283601)
# Summary of the method: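 HCT116 cells carrying an inducible beta-lactamase reporter were plated at 4000 cells/well, rested 5 h, then exposed to compounds in DMSO (217-fold dilution) for 16 h at 37C. CCF4-AM substrate was loaded 2 h at room temperature; 460/530 nm emission ratio scored gain-of-signal versus DMSO.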
# [20] = ATG_XTT_Cytotoxicity: Cytotoxicity Assessment in the Attagene TRANS-FACTORIAL HepG2 Assay (AID 2283584)
# Summary of the method: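 Viability endpoint from XTT after 24 h chemical exposure of reporter-transfected human HepG2 liver cells; signal loss fitted relative to DMSO negative control.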
# Sequence of Cellular tumor antigen p53 (Homo sapiens) (P04637 whole entry, looked up): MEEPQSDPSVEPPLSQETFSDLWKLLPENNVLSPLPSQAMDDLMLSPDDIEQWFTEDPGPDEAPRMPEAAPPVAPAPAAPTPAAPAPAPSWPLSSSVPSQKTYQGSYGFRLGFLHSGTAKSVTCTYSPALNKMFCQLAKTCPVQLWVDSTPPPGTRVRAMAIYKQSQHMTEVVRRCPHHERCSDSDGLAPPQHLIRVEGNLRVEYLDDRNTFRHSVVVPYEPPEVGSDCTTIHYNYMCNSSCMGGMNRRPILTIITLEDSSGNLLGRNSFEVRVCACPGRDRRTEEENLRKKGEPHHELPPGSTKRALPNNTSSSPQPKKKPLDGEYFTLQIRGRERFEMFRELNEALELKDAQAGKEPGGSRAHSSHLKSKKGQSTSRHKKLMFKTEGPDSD
smiles,measurement,setting,value
Cc1cc(SC2=C(O)C[C@@](CCc3ccc(N)cc3)(C(C)C)OC2=O)c(C(C)(C)C)cc1CO,outcome,[1],inactive
same,outcome,[2],inactive
same,AC50,[3],1.38 µM (active)
same,outcome,[4],inactive
same,outcome,[5],inactive
same,outcome,[6],inactive
same,outcome,[7],inactive
same,outcome,[8],inactive
same,outcome,[9],inactive
same,outcome,[10],inactive
same,outcome,[11],inactive
same,outcome,[12],inactive
same,outcome,[13],inactive
same,outcome,[14],inactive
same,outcome,[15],inactive
same,outcome,[16],inactive
same,outcome,[17],inactive
O=C(O)c1[nH]n(-c2ccc(S(=O)(=O)O)cc2)c(=O)c1N=Nc1ccc(S(=O)(=O)O)cc1,outcome,[1],inactive
same,outcome,[2],inactive
same,outcome,[3],inactive
same,outcome,[4],inactive
same,outcome,[5],inactive
same,outcome,[6],inactive
same,AC50,[8],0.000189 µM (active)
same,outcome,[8],inactive
same,outcome,[18],inactive
same,AC50,[9],0.0528 nM (active)
same,outcome,[9],inactive
same,outcome,[10],inactive
same,AC50,[11],6.52e-05 µM (active)
same,outcome,[11],inactive
same,outcome,[12],inactive
same,AC50,[19],6.18e-05 µM (active)
same,outcome,[13],inactive
same,outcome,[14],inactive
same,outcome,[15],inactive
same,outcome,[16],inactive
same,outcome,[17],inactive
CCCCCCCCCC[N+](C)(C)[O-],outcome,[1],inactive
same,outcome,[2],inactive
same,outcome,[3],inactive
same,outcome,[4],inactive
same,outcome,[5],inactive
same,outcome,[6],inactive
same,outcome,[20],inactive
same,outcome,[8],inactive
same,outcome,[18],inactive
same,outcome,[9],inactive
same,outcome,[12],inactive
same,outcome,[19],inactive
same,outcome,[13],inactive
same,outcome,[14],inactive
same,outcome,[16],inactive
CCCCCCCCCCCCCCOS(=O)(=O)O,outcome,[1],inactive
same,outcome,[2],inactive
same,outcome,[3],inactive
same,outcome,[4],inactive
same,outcome,[5],inactive
same,outcome,[6],inactive
same,outcome,[20],inactive
same,AC50,[7],74.2 µM (active)
same,outcome,[8],inactive
same,outcome,[18],inactive
same,outcome,[9],inactive
same,AC50,[10],73.1 µM (active)
same,AC50,[11],80.7 µM (active)
same,AC50,[12],68.3 µM (active)
same,AC50,[19],78.4 µM (active)
same,AC50,[13],27.8 µM (active)
same,AC50,[14],10.8 µM (active)
same,AC50,[15],31.5 µM (active)
same,AC50,[16],26.1 µM (active)
Cc1cc(Cc2ccc(N)c(C)c2)ccc1N,outcome,[1],inactive
same,outcome,[2],inactive
same,AC50,[3],28.1 µM (active)
same,outcome,[4],inactive
same,outcome,[5],inactive
same,outcome,[6],inactive
same,outcome,[20],inactive
same,outcome,[7],inactive
same,outcome,[8],inactive
same,outcome,[18],inactive
same,outcome,[9],inactive
same,outcome,[10],inactive
same,outcome,[11],inactive
same,outcome,[12],inactive
same,outcome,[13],inactive
same,outcome,[14],inactive
same,outcome,[15],inactive
same,outcome,[16],inactive
same,outcome,[17],inactive
OCC(O)CO,outcome,[1],inactive
same,outcome,[2],inactive
same,outcome,[3],inactive
same,outcome,[4],inactive
same,outcome,[5],inactive
same,outcome,[6],inactive
same,outcome,[13],inactive
same,outcome,[14],inactive
same,outcome,[15],inactive
same,outcome,[16],inactive
S=c1[nH]c2ccccc2s1,outcome,[1],inactive
same,outcome,[2],inactive
same,outcome,[3],inactive
same,outcome,[4],inactive
same,outcome,[5],inactive
same,outcome,[6],inactive
same,outcome,[20],inactive
same,outcome,[7],inactive
same,outcome,[8],inactive
same,outcome,[18],inactive
same,outcome,[9],inactive
same,outcome,[10],inactive
same,outcome,[11],inactive
same,outcome,[19],inactive
same,outcome,[13],inactive
same,AC50,[14],11.7 µM (active)
same,AC50,[15],36.7 µM (active)
same,AC50,[16],42.1 µM (active)
same,AC50,[17],40.7 µM (active)
